Test results taken from PubChem BioAssay.
Calls of active or inactive are those of the source.

How the values were obtained:
[1] = system: PRMT1 (protein arginine N-methyltransferase 1); test: PRMT1 binders on small-molecule microarrays, primary screen, biochemical, small-molecule microarray, 635 nm fluorescence (AID 1088); conditions: small-molecule microarray binding, higher = more signal;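 note: binding of Prmt1 protein to compounds spotted on small-molecule microarray slides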
[2] = yeast growth modulation, basal conditions, primary screen, YJM789 clinical isolate, OD600, 24 h (AID 1089);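 note: growth of clinical yeast isolate S. cerevisiae YJM 789 seeded 1000 cells per well; test concentration not given here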; conditions: S. cerevisiae YJM789 growth, higher = more signal, called active from +8 up or from −8 down
[3] = fission yeast growth modulation, primary screen, strain 972, OD600, 24 h, no modulator (AID 1090);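 note: basal condition with compound alone and no growth modifier present; test concentration not given here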; conditions: S. pombe 972 growth, higher = more signal, called active from +8 up or from −8 down
[4] = S. cerevisiae growth modulation with rapamycin, primary screen, strain BY4716, OD600, 96 h (AID 1091); conditions: higher = more signal, called active from +8 up or from −8 down; note: test concentration not given here
[5] = biological target: Torsin-1A-interacting protein 2 (Homo sapiens) (UniProt Q8NFQ8); test: LULL1 binders on small-molecule microarray, primary screen, cell lysate, human LULL1 lysate, 635/667 nm fluorescence (AID 1092); conditions: hLULL1 lysate binding, 635 nm fluorescence, higher = more signal;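 note: probe is lysate of COS7 cells overexpressing human LULL1; score merges per-feature 667 nm fluorescence with signal-to-noise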
Sequence of Torsin-1A-interacting protein 2 (Homo sapiens) (Q8NFQ8 whole entry, looked up): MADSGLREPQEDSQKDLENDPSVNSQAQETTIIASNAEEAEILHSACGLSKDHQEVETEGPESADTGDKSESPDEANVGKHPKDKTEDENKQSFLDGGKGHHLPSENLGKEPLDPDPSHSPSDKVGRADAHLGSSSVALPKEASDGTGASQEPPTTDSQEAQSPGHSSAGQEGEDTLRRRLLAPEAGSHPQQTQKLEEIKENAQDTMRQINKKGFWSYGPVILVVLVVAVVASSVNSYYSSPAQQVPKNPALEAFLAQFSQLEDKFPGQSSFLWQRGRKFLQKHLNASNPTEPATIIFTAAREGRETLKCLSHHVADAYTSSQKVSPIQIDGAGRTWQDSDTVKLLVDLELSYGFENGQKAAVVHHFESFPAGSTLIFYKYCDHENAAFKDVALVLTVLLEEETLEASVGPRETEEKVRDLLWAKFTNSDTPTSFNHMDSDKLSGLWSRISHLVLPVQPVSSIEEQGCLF

[6] = E. coli growth modulation, two-sided OD650, primary screen, E. coli filamentation project, strain DRC41, 24 h (AID 1093); conditions: OD650, 24 h, higher = more signal, called active from +8 up or from −8 down;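 note: MC1000 strain lacking acrAB efflux and sulA so SOS filamentation is blocked; test concentration not given here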
[7] = small-molecule microarray binders of probe aLefty2, primary screen, biochemical, biotinylated probe, 635/667 nm fluorescence (AID 1094); conditions: higher = more signal;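 note: score merges spot fluorescence near 667 nm with spot signal-to-noise ratio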
[8] = system: Noggin (protein binding on small-molecule microarray); test: Noggin binders on small-molecule microarray, primary screen, biochemical, 635/667 nm fluorescence (AID 1095); conditions: 635 nm fluorescence, higher = more signal;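 note: score merges 667 nm feature fluorescence with signal to noise over triplicate slides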
[9] = biological target: Neurogenic locus notch homolog protein 3 (Homo sapiens) (UniProt Q9UM47); test: NOTCH3 binders on small-molecule microarray, primary screen, biochemical, 635/667 nm fluorescence (AID 1096); conditions: NOTCH3 binding, 635 nm fluorescence, higher = more signal
Sequence of Neurogenic locus notch homolog protein 3 (Homo sapiens) (Q9UM47 whole entry, looked up): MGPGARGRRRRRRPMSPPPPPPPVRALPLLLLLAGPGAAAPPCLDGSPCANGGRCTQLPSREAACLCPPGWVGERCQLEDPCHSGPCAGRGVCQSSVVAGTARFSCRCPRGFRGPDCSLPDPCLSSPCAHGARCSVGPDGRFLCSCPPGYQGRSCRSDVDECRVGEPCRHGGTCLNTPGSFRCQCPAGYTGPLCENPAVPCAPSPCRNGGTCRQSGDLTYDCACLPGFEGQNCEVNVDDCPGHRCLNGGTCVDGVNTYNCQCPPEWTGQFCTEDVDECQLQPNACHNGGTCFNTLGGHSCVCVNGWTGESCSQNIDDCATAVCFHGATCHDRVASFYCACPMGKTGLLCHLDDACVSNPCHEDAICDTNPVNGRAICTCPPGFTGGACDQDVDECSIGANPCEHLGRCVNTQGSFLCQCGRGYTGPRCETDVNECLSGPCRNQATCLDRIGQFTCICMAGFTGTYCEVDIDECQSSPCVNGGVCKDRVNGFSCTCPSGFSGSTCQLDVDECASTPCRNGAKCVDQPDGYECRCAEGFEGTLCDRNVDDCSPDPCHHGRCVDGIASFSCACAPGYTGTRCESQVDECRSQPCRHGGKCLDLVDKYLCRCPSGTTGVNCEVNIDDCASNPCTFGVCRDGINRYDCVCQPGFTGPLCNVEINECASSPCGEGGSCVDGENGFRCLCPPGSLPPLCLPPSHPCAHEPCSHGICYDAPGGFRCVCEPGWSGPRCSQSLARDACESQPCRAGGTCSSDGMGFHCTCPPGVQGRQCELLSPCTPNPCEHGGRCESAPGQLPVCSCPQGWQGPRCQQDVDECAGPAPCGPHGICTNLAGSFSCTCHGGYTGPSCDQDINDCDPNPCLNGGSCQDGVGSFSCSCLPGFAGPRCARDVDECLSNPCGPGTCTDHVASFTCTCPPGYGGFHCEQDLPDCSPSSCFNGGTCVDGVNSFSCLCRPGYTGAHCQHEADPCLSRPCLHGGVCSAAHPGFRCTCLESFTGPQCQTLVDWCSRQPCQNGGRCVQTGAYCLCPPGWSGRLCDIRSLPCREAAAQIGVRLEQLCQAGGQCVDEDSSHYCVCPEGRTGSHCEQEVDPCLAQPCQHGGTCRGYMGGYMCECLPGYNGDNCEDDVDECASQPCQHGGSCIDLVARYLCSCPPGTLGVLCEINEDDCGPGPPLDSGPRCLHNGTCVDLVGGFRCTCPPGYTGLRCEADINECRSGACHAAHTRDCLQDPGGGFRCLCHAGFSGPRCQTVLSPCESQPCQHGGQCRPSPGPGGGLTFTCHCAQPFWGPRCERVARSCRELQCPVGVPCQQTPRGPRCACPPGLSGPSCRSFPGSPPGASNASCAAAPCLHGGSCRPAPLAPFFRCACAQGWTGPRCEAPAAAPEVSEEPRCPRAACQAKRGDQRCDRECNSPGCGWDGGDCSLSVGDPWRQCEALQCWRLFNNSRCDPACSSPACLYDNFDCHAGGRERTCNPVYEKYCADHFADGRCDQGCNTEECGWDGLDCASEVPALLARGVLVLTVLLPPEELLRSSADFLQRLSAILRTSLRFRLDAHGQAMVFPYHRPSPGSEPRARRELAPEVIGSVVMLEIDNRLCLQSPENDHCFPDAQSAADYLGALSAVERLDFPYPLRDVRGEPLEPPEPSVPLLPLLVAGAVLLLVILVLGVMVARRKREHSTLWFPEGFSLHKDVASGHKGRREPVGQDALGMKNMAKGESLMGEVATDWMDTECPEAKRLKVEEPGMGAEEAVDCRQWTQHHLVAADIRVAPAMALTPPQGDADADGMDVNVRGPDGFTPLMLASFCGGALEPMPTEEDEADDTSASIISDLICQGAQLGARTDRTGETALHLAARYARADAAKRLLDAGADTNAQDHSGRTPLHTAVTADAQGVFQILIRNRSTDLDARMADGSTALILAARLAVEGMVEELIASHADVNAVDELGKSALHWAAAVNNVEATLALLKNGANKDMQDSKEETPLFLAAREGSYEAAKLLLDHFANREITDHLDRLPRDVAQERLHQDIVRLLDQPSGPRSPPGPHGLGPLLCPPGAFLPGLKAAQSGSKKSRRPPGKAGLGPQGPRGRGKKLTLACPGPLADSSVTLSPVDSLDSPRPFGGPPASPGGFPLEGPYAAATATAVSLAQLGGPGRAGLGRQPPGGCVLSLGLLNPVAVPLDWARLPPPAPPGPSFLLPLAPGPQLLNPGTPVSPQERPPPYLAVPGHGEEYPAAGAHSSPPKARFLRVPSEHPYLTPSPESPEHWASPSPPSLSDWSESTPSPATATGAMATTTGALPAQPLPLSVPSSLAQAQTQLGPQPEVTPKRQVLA

[10] = small-molecule microarray binders of probe aEGFR, primary screen, biochemical, biotinylated probe, 635/667 nm fluorescence (AID 1097); conditions: higher = more signal;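 note: probe is a biotinylated anti-EGFR antibody binding compounds printed on slides; score combines fluorescence near 667 nm and signal to noise of each spot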

Structure (SMILES)	composite z-score [1]	z-score [2]	z-score [3]	z-score [4]	composite z-score [5]	z-score [6]	composite z-score [7]	composite z-score [8]	composite z-score [9]	composite z-score [10]
COc1ccc([Si](C)(C)[C@H]2[C@H](CCn3cc(CCO)nn3)O[C@@]3(C(=O)N(Cc4ccc(N5C(=O)c6cccc7cccc5c67)cc4)c4ccccc43)[C@@H]2C)cc1	1.55	-0.246 (inactive)	0.983 (inactive)	6.07 (inactive)	1.86	2.76 (inactive)	-0.0895	1.41	1.09	-0.0371
CCOC(=O)C1=CC[C@@H](c2cc(Cl)ccc2Cl)N(S(=O)(=O)c2ccc(C)cc2)[C@H]1c1ccc(OC)cc1	-0.393	1.31 (inactive)	2.17 (inactive)	1.43 (inactive)	0.506	-0.0891 (inactive)	0.754	-0.546	-0.329	0.379
NC(N)=NCc1cn(CCc2c[nH]c3ccccc23)nn1	0.974	-0.289 (inactive)	-0.002 (inactive)	-1.38 (inactive)	1.01	-0.979 (inactive)	-0.166	1.36	0.646	0.128
NC(=O)N1C(=O)C2C(C1=O)C1C=C(CCCO)C2C(c2cccs2)N1Cc1cc2c(cc1Br)OCO2 (stereo not given)	0.0811	-1.75 (inactive)	-0.498 (inactive)	-1.79 (inactive)	1.84	0.263 (inactive)	-0.0362	0.0233	0.508	-0.0978
C[C@H]1ON(c2ccc(C(=O)OC(C)(C)C)cc2)[C@@H](c2ccc(O)cc2)[C@@H]1C(=O)N1C(=O)OC[C@@H]1c1ccccc1	1.51	0.657 (inactive)	-1.95 (inactive)	31.6 (active)	1.69	-0.661 (inactive)	-0.33	0.819	1.05	-0.0315
[N-]=[N+]=NCc1ccccc1C[C@@]1(C(=O)N2CCCCC2)N=C(c2ccc(OCCCO)cc2)O[C@@H]1c1ccccc1N=[N+]=[N-]	0.422	-0.64 (inactive)	0.832 (inactive)	4.02 (inactive)	1.73	1.17 (inactive)	-0.0591	0.244	0.923	0.0923
CN(C)CCCN1C(=O)[C@@]2(c3ccc([N+](=O)[O-])cc3)CC(=O)N(CC34CC5CC(CC(C5)C3)C4)[C@@H]2c2ccc(CO)cc21	1.54	0.296 (inactive)	-0.505 (inactive)	-1.06 (inactive)	3.29	0.304 (inactive)	-0.116	-0.378	0.214	-0.12
C=CC[C@@]1(C(=O)N2CCCCC2)N=C(c2ccc(OCCCO)cc2)O[C@@H]1c1ccccc1	1.56	-2.83 (inactive)	-5.65 (inactive)	-1.18 (inactive)	3.06	0.868 (inactive)	0.361	1.14	0.5	0.0222
COCCOC(=O)N1C(=O)[C@@]2(c3cc(C#CCC(C(=O)OC)C(=O)OC)ccc31)[C@H](c1ccc(OCCO)cc1)N1[C@H](c3ccccc3)[C@H](c3ccccc3)OC(=O)[C@H]1[C@@H]2C(=O)N1CCN(c2ncccn2)CC1	1.45	1.07 (inactive)	0.934 (inactive)	6.44 (inactive)	3.17	1.75 (inactive)	0.0112	1.17	1.07	0.0397
CCOC(=O)C1=CC[C@@H](c2ccc([N+](=O)[O-])cc2)N(S(=O)(=O)c2ccc(C)cc2)[C@H]1c1ccccc1	1.54	0.792 (inactive)	1.45 (inactive)	3.16 (inactive)	2.98	0.413 (inactive)	0.0511	1.02	1.14	0.202
O=C1c2ccccc2[C@@]2(Cc3ccccc3N(C3CC3)C2=O)[C@H](c2ccc(CO)cc2)N1C1CCCCC1	-0.767	-0.451 (inactive)	0.285 (inactive)	-0.728 (inactive)	1.79	-0.1 (inactive)	-0.17	-0.699	-0.938	-0.168
O=C1O[C@@H](c2ccccc2)[C@@H](c2ccccc2)N2[C@@H](c3ccc(O)cc3)[C@]3(C(=O)Nc4ccc(C#CC5=CCCCC5)cc43)[C@@H](C(=O)N3CCN(c4ncccn4)CC3)[C@H]12	1.55	0.922 (inactive)	0.487 (inactive)	0.566 (inactive)	3.12	1.62 (inactive)	0.517	1.86	1.15	-0.115
CC=CC(O)C1C=CC2C(=O)N(C)C(=O)C2N1N1CCCCC1 (stereo not given)	1.34	-0.322 (inactive)	1.01 (inactive)	-0.207 (inactive)	3.52	-1.53 (inactive)	0.0974	0.605	1.09	-0.115
CCCCN1CC=CC23O[C@@H]4C=CCOC(=O)[C@@H]4[C@H]2C(=O)N(C(C)CO)[C@@H]3C1=O (stereo not given in full)	-1.57	-0.543 (inactive)	-1.22 (inactive)	-0.557 (inactive)	-0.449	-0.479 (inactive)	-0.205	-0.929	-1.25	-0.216
CC(C)(C)OC(=O)CC[C@]1(C(=O)N2CCOCC2)N=C(c2ccc(OCCCO)cc2)O[C@H]1c1ccccc1	0.587	0.0164 (inactive)	-0.988 (inactive)	-0.439 (inactive)	2.52	0.961 (inactive)	0.0038	1.26	0.348	-0.0656
O=C1O[C@@H](c2ccccc2)[C@@H](c2ccccc2)N2[C@@H](c3ccccc3OCCO)[C@]3(C(=O)Nc4ccc(C#CC5=CCCCC5)cc43)[C@@H](C(=O)NC[C@H](O)c3ccccc3)[C@H]12	1.55	1.03 (inactive)	0.112 (inactive)	3.61 (inactive)	2.38	1.38 (inactive)	-0.273	0.988	1.11	-0.0371
COCCCNC(=O)[C@]1(Cc2ccccc2CN=[N+]=[N-])N=C(c2ccc(OCCCO)cc2)O[C@@H]1c1ccccc1	0.972	-0.212 (inactive)	-0.0448 (inactive)	30.9 (active)	2.67	1.01 (inactive)	-0.0819	0.348	0.599	0.0316
O=C1C[C@@](C(=O)NCC(F)(F)F)(c2ccc([N+](=O)[O-])cc2)[C@@H](c2ccc(CO)cc2)N1C1CCCCC1	1.56	-0.748 (inactive)	-0.209 (inactive)	-0.917 (inactive)	3.48	0.258 (inactive)	0.11	0.956	0.823	-0.0271
CCOC(=O)C[C@H]1[C@H](OC(=O)c2ccccc2-c2ccccc2)[C@@H](NC(=O)CC(C)C)c2cc(OCCCO)ccc2N1C(=O)c1ccc2ccccc2n1	0.0508	-0.0014 (inactive)	-0.0812 (inactive)	0.116 (inactive)	1.19	-0.64 (inactive)	-0.158	0.219	-0.0063	0.0111
CC(C)(C)OC(=O)CC[C@]1(C(=O)O)N=C(c2ccc(OCCCO)cc2)O[C@H]1c1ccccc1CN=[N+]=[N-]	-0.619	0.832 (inactive)	0.291 (inactive)	-0.683 (inactive)	2	0.275 (inactive)	-0.0991	-0.465	0.168	-0.103
CON(C)C(=O)C=C1C[C@@H](c2cccc(Cl)c2)O[C@@H](c2cccc(Cl)c2)O1	0.945	0.37 (inactive)	-0.873 (inactive)	6.28 (inactive)	0.989	-0.168 (inactive)	-0.0309	0.407	0.121	-0.0769
COC(=O)[C@@]1(Cc2ccccc2)[C@H]2c3cc(C(=O)N4CCCC4)n(C[C@H](O)CO)c3C[C@H]2CN1C(=O)c1ccccc1	-0.956	0.43 (inactive)	1.74 (inactive)	-0.167 (inactive)	3.45	-0.436 (inactive)	0.127	0.334	0.873	0.08
[N-]=[N+]=Nc1ccccc1C[C@]1(C(=O)NCc2ccccc2)N=C(c2ccc(OCCCO)cc2)O[C@H]1c1ccccc1	1.56	-0.623 (inactive)	0.69 (inactive)	17.8 (active)	3.34	0.7 (inactive)	0.206	0.383	1.12	0.048
COC(=O)C(CC#Cc1ccc2c(c1)[C@]1(C(=O)N2)[C@H](C(=O)O)[C@H]2C(=O)O[C@H](c3ccccc3)[C@H](c3ccccc3)N2[C@@H]1c1ccccc1OCCO)C(=O)OC	1.54	1.93 (inactive)	0.324 (inactive)	-1.17 (inactive)	3.04	-0.972 (inactive)	0.396	1.27	1.15	0.103
CN(C)CCCCNC(=O)[C@H]1C[C@H]2C(=O)N3CCC[C@H]3C(=O)N2[C@H]1c1ccc(O)cc1	0.765	-0.859 (inactive)	1.1 (inactive)	-0.384 (inactive)	0.391	1.27 (inactive)	-0.234	-0.439	0.229	-0.45
CCOC(=O)C1=CC[C@@H](c2ccccc2)N(S(=O)(=O)c2ccc(C)cc2)C1	-0.363	0.483 (inactive)	1.09 (inactive)	2.72 (inactive)	0.353	-0.855 (inactive)	0.365	-0.0914	-0.198	-0.0521
C=CCOC(=O)[C@@H]1[C@H]2C(=O)O[C@H](c3ccccc3)[C@H](c3ccccc3)N2[C@H](c2ccc(OCCOC(=O)[C@H]3C[C@H]4C(=O)N[C@@H](CCCCN(C)C)C(=O)N4[C@H]3c3cccc(OCCO)c3)cc2)[C@@]12C(=O)Nc1ccc(I)cc12	1.56	0.95 (inactive)	0.688 (inactive)	3.87 (inactive)	2.81	0.0565 (inactive)	-0.0216	1.03	1.08	-0.105
C#CCNC(=O)[C@H](Cc1ccccc1)NC(=O)[C@@H](N=[N+]=[N-])C(C)C	0.911	-0.611 (inactive)	0.139 (inactive)	-0.229 (inactive)	1.57	0.35 (inactive)	-0.116	0.434	0.5	-0.071
